Shown are actives, neighbours in structure and some others; about 11% of the full set was active somewhere.
HP1b chromo inh: HTS for Inhibitors of HP1-beta Chromodomain Interactions with Methylated Histone Tails | Potency, µM (titrated, usually from 114 µM), without a hit: at the highest dose activity change, negative = inhibition, hits mostly inhibitors | AlphaScreen HP1-beta / biotin-H3K9me3 peptide binding | actives 0.56% (n = 390,000) | Chromobox protein homolog 1 (Homo sapiens), P83916 | AID 540317, 2011; further: nearly all actives have a fitted effect of over 70% in size
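Compound inhibition of the preformed complex between 50 nM HP1-beta and 50 nM biotinylated H3K9me3 peptide was read by AlphaScreen. Buffer was PBS pH 7.4 with 0.01% Tween-20. Incubations ran 30 min at room temperature, with 10 ug/mL donor/acceptor beads.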
JMJD2A Tudor inh: qHTS Assay for Inhibitors of JMJD2A-Tudor Domain. Lysine-specific demethylase 4A (Homo sapiens), O75164. AlphaScreen JMJD2A-Tudor / H3K4me3 peptide binding. Potency, µM (doses to about 114 µM), without a hit: at the top dose activity change, negative = inhibition, usual class: inhibitors. actives 4.4% (n = 390,000). AID 504339, 2011; further: on the % scale 0 is the no-effect control and ±100 the full control effect; nearly all actives have a fitted effect of over 50% in size
G9a block: qHTS Assay for Inhibitors of Histone Lysine Methyltransferase G9a; AID 504332, 2011; G9a H3K9 monomethylation, AlphaScreen, 2 h; actives 8.8% (n = 350,000); Histone-lysine N-methyltransferase EHMT2 (Homo sapiens), Q96KQ7; Potency, µM (titrated, usually from 102 µM), for the others: at the highest dose activity, negative = inhibition, usual class: inhibitors; further: on the % scale 0 is the no-effect control and ±100 the full control effect; nearly all actives have a fitted effect of over 75% in size
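Quantitative HTS format: methyltransferase activity on a biotin-tagged H3K9 peptide is measured by AlphaScreen, using a rabbit anti-monomethyl-H3K9 antibody with streptavidin donor and anti-IgG acceptor beads. Final levels are 20 nM enzyme, 500 nM peptide, 20 uM SAM; 2 h RT.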
BAZ2B inh: qHTS Assay for Inhibitors of BAZ2B. Potency, µM (highest dose often 114 µM), inactives show top-dose activity change, negative = inhibition, hits mostly inhibitors. actives 4.4% (n = 360,000). Bromodomain adjacent to zinc finger domain protein 2B (Homo sapiens), Q9UIF8. AlphaScreen BAZ2B-H3K14Ac peptide displacement; further: on the % scale 0 is the no-effect control and ±100 the full control effect; nearly all actives have a fitted effect of over 60% in size
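In this displacement format the biotinylated H3(5-23) peptide acetylated at Lys14 serves as ligand at 50 nM, with BAZ2B at 50 nM in PBS pH 7.4 containing 0.01% Tween-20. Donor and acceptor beads are 10 ug/mL final.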
L3MBTL1 inh: qHTS Assay for the Inhibitors of L3MBTL1; Lethal(3)malignant brain tumor-like protein 1 (Homo sapiens), Q9Y468; AlphaScreen L3MBTL1–H3K9me1 peptide binding; Potency, µM (series often up to 57.1 µM), for the others: at the top dose activity, negative = inhibition, actives largely listed as inhibitors; actives 0.66% (n = 230,000); AID 485360, 2010; further: on the % scale 0 is the no-effect control and ±100 the full control effect; nearly all actives have a fitted effect of over 60% in size
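L3MBTL1 (50 nM) pre-complexed 30 min with biotinylated H3(1-15)K9me1 peptide (75 nM), then compounds added for 30 min at room temperature; AlphaScreen streptavidin donor/nickel chelate acceptor beads (10 ug/mL final) read after 30 min dark incubation.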
Starred values were filed as active, the others as inactive; ? = inconclusive; nt = not tested or not shown; ! = not confirmed by another sample; [ ] = remark or other dose. The call rests on the fitted dose curve; in most records, active means well fitted inhibition curve with a large enough effect; inconclusive means small, poorly fitted or top-dose-only effect; inactive means no such curve, though single readings can be large or run the other way. Potency means the concentration at half of the fitted maximal effect.

SMILES	HP1b chromo inh	JMJD2A Tudor inh	G9a block	BAZ2B inh	L3MBTL1 inh
COc1ccc(-c2ccc3c(c2)S(=O)(=O)c2cccc(C(=O)NC[C@@H]4CCCO4)c2C3=O)cc1OC	12%	40µM*	7%[2.33 µM]	?	-1%
Cc1cc(C(=O)CCC(=O)N2CCN(c3ccccc3O)CC2)c(C)s1	19%	-24%	-12%[12.7 µM]	-4%	-1%
Cc1ccc(-c2cc(C(=O)O)c3cc(Br)ccc3n2)s1	15%	-18%	40µM*!	?	nt
S=c1[nH]nc(-c2ccc3ccccc3n2)n1-c1cc(Cl)cc(Cl)c1	12%	-29%	?	-25%	-15%
CC(=O)Nc1cccc(N2CCCC2=O)c1	0%	-6%	-5%[59 µM]	3%	-8%[11.4 µM]
CCC1CCCCN1C(=O)CSc1nc2c(cnn2-c2ccc(C)cc2)c(=O)[nH]1 (stereo unspecified)	27%	-13%	56µM*	2%	-16%
COC1=C(Nc2ccc(C)cc2)C(=O)c2ccccc2C1=O	16µM*	10µM*	8.9µM*	7.9µM*	16µM*
CSc1ccccc1C(=O)NC1CCSc2ccccc21 (stereo unspecified)	5%	-26%	40µM*	-9%	nt
Cc1cc(C)cc(OCC(=O)OCCN2C(=O)c3ccccc3C2=O)c1	53%	21%	56µM*	-4%	nt
CC(=O)NCCNc1ncncc1-c1ccc(N(C)C)cc1	nt	nt	9%[0.501 µM]	nt	nt
CN(C)/C=C/C=C1C(=O)CCCC1=O	?	?	?	56µM*	28µM*
CCOC(=O)c1ccc(N/C=C/C(=O)C(C)(C)C)cc1	47%	-13%	-20%	-20%	9%
CCn1cc(C(=O)N2CCN(c3ccccc3)CC2)c(=O)c2cc(S(=O)(=O)N3CCC(C)CC3)ccc21	-16%	?	?	nt	nt
CCOC(=O)c1nnsc1NC(=O)Nc1ccc(OC)cc1	23%	-17%	40µM*	?	0%
CC(=O)N1CCN(c2ccc(NCc3ccc(C)s3)cc2)CC1	-14%	?	45µM*	10%	?
COc1ccc(C(=O)N/N=C(\C)c2ccccn2)cc1OC	41%	22µM*	nt	7.9µM*	nt
COC(=O)C1=C(C)OC(N)=C(C#N)C1c1ccsc1 (stereo unspecified)	30%	-8%	?	13%	-2%
COc1ccccc1N1CCN(CCN(C(=O)c2ccc(I)cc2)c2ccccn2)CC1	nt	nt	21µM*	nt	nt
O=C1CC(c2ccc3c(c2)OCO3)c2cc(O)ccc2O1 (stereo unspecified)	nt	nt	10µM*	nt	nt
O=C(NCCN1CCOCC1)C1(C(F)(F)F)C/C(=C\CCO)CCCO1 (stereo unspecified)	30%	6%	nt	nt	nt
COc1ccc2c(c1)cc1c(=O)n(CC(=O)NC3CCCCC3)nc(C)n12	31%	-9%	12%[59 µM]	-1%	nt
COc1ccc(NC(=O)CN(C)C(=O)c2cc(-c3cccs3)nn2-c2ccccc2)cc1	5%	-21%	50µM*	-5%	-15%
C[C@@H]1O[C@@H](O[C@@H]2[C@@H](O)[C@H](OCCc3ccc(O)c(O)c3)O[C@H](CO)[C@H]2OC(=O)/C=C/c2ccc(O)c(O)c2)[C@H](O)[C@H](O)[C@H]1O	?	18µM*	nt	nt	?
C[C@@H](O)[C@@H]1C(=O)N2C(C(=O)O)=C([C@H]3CCCO3)S[C@H]12	nt	nt	1%[12.7 µM]	nt	nt
CCOC(=O)C1=C(C)N=c2s/c(=C/c3ccc(OCC(=O)O)cc3)c(=O)n2C1c1ccc(OC)cc1OC (stereo unspecified)	-9%	50µM*	50µM*	35µM*	-7%
O=C(NCc1ccccc1Cl)c1ccc2c(c1)N(Cc1ccccc1)C(=O)CS2	21%	-19%	3%[59 µM]	-1%	nt
